Screening results (PubChem BioAssay)
An excerpt weighted towards active compounds, which were near 2.3% of everything screened.
Mcl1-Bid inh = disrupts binding of human Mcl-1 to Bid peptide; inhibition, % at 21.7 µM; actives 0.97% (n = 220,000); AID 1021; TR-FRET Mcl-1/Bid-Dy647 peptide binding, 1536-well;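 active = compounds that cut the binding signal by more than half at the single screening dose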;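 also: His-tagged Mcl-1 with europium anti-His antibody binding Bid BH3 peptide; 0% = Mcl-1 plus peptide wells and 100% = peptide-only wells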
MCL1-BIM inh = inhibitors of human MCL1 binding to BIM-BH3 peptide; inhibition, % at 10.9 µM; GST-MCL1 / FITC-Bim-BH3 fluorescence polarization; actives 0.68% (n = 320,000);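 active = inhibition above the mean inhibition of all tested compounds plus 3 SD, set per campaign, cut at about 40% in these data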;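 also: 0% = DMSO wells and 100% = unlabeled Bim-BH3 peptide control; higher means more loss of mP so more displacement of Bim peptide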
Mcl-1 Bim block = inhibitors of Bim-Mcl-1 interaction, human. Q07820. Bead-based flow cytometry, Bim peptide-Mcl-1 binding. inhibition, % at 10 µM. actives 0.1% (n = 190,000). AID 1009; in the data active = inhibition above about 40%;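 also: 0% = no compound tracer wells and 100% = peptide blocker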
Bcl-xL primary = Bcl-xL (human) inhibition. Q07817. GST-Bcl-xL / FITC-Bim BH3 peptide fluorescence polarization. inhibition, % at 10.9 µM. actives 0.7% (n = 320,000). AID 2129;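 active = inhibition above the mean of all tested compounds plus 3 SD, cutoff set per campaign, cut at about 30% in these data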;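 also: 0% = DMSO wells and 100% = unlabeled Bim-BH3 peptide competitor; inhibitors lower millipolarization by displacing the labeled peptide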
Target sequence (Q07817 whole entry, looked up): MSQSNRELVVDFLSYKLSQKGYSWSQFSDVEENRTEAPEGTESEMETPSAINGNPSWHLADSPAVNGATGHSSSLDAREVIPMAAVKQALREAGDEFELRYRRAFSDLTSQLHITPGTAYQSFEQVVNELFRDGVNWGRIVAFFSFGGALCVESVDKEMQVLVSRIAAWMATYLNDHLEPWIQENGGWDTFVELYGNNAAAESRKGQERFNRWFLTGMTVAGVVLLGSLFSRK
GLD-1 TGE inh = GLD-1-TGE RNA interaction inhibition (C. elegans). actives 0.44% (n = 320,000). inhibition, % at 5.96 µM. AID 2280. purified GLD-1 + fluorescein TGE RNA, fluorescence polarization;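 active = percent inhibition above a per-plate cutoff, the plate mean of test compounds plus 3 SD, cut at about 30% in these data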;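 also: 0% = DMSO wells with GLD-1 and probe and 100% = wells lacking GLD-1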
Mcl1-Noxa inh = Mcl-1/Noxa interaction inhibition. actives 1.5% (n = 220,000). AID 1022. inhibition, % at 21.7 µM. TR-FRET Mcl-1/Noxa peptide binding, 2 h;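 active = compounds that cut the protein-peptide binding signal by more than 50% relative to plate controls in a single-dose test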;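 also: His-tagged Mcl-1 with rhodamine Noxa BH3 peptide and terbium anti-His antibody; 0% = Mcl-1 plus Noxa peptide wells and 100% = peptide-only wells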
* marks the source's active call; other numbers are inactive results; / = not tested or not shown.

SMILES | Mcl1-Bid inh | MCL1-BIM inh | Mcl-1 Bim block | Bcl-xL primary | GLD-1 TGE inh | Mcl1-Noxa inh
COC(=O)C(CCCN1C(=O)c2ccccc2C1=O)(NC(C)=O)c1nnn(C)n1 (stereo unspecified) | -14.0 | -1.5 | -2.0 | 2.3 | 9.0 | -1.2
N#C/C(=C(/O)c1ccc(Cl)c([N+](=O)[O-])c1)c1nc2ccccc2[nH]1 | 24.9 | 6.9 | / | 3.4 | 2.7 | 66.4*
COc1cc(/C=C2\SC(=O)N(c3ccc(Cl)cc3)C2=O)cc([N+](=O)[O-])c1O | 90.0* | / | 1.0 | / | / | 76.1*
COc1cc(C2C(C#N)=C(N)Oc3cc(C)oc(=O)c32)cc(OC)c1OC (stereo unspecified) | 6.2 | -2.7 | / | 0.3 | 3.7 | -5.0
Cc1ccc(C(=O)NNC(=O)c2ccc3ncccc3c2)cc1 | -8.8 | / | 50.0* | / | / | -3.6
CC(C)(C)c1cc(NC(=O)c2cc(F)c(F)c(F)c2F)no1 | -22.5 | 9.0 | -4.0 | 1.3 | 0.5 | -15.6
COc1nccnc1NS(=O)(=O)c1ccc(NC(=S)NC(=O)c2ccc(F)c(F)c2)cc1 | -39.2 | 11.6 | 0.0 | 12.1 | -0.1 | 23.7
C/C(O)=C/c1nc2ccccc2[nH]c1=O | -25.4 | 1.7 | 0.0 | 3.2 | -8.7 | 3.8
Cc1ccc(NC(=O)/C(=C\c2cccnc2)NC(=O)c2ccco2)cc1 | -0.4 | 28.6 | 0.0 | 89.4* | 28.9 | 8.6
Cc1nnc2ccc(-c3ccc(NC(=O)Cc4cccs4)cc3)nn12 | -62.2 | 15.6 | / | 7.0 | 0.8 | 67.6*
CCOC(=O)c1c(NC(=O)c2cc(-c3ccc(O)cc3)on2)sc(C(C)=O)c1C | -15.7 | -2.3 | -8.0 | 1.2 | -6.7 | 83.7*
CC(=O)N/C(=C\c1ccc2c(c1)OCO2)C(=O)NC(C(=O)O)c1ccccc1 (stereo unspecified) | -8.6 | 1.4 | / | 2.4 | 5.7 | -6.3
COc1cc(/C=C2\SC(=O)N(c3cccc(Cl)c3)C2=O)cc([N+](=O)[O-])c1O | 73.0* | / | 3.0 | / | / | 65.7*
COc1ccc(S(=O)(=O)/N=C2/NC(=O)/C(=C\c3cc(OC)c(OC)cc3[N+](=O)[O-])S2)cc1 | -15.6 | 11.4 | -1.0 | 15.6 | 1.3 | 5.4
Cc1ccccc1Nc1nc(NCc2ccco2)c2ccccc2n1 | -13.8 | 3.2 | 2.0 | 2.9 | 8.5 | 44.9
O=C(CCN1C(=O)/C(=C/c2ccc3c(c2)OCO3)SC1=S)NNC(=O)c1cccnc1 | 52.6* | -8.8 | -21.0 | -5.0 | -2.0 | 34.5
CCOC(=O)c1ccccc1NC(=O)Cn1cnc2c(cnn2C(C)(C)C)c1=O | -7.8 | 14.5 | 0.0 | 0.6 | -7.0 | 8.9
COC(=O)CN=Cc1c(O)n(-c2ccc(Cl)cn2)c(=O)c2ccccc12 | -5.9 | -3.2 | 2.0 | 0.3 | 2.2 | 14.4
Cc1cc(CNC(=O)CC2C(=O)NCCN2Cc2ccccc2C(F)(F)F)on1 (stereo unspecified) | -23.9 | 12.1 | -2.0 | 21.0 | 10.4 | -4.2
CCC1CSC(Nc2ccc(C(=O)/C=C/c3cccc(C)c3)cc2)=N1 (stereo unspecified) | 25.6 | -8.8 | 0.0 | -7.9 | -6.3 | 85.5*
CN(C)c1ccc(C(CNC(=O)c2ccc(C#N)cc2)c2c[nH]c3ccccc23)cc1 (stereo unspecified) | -6.5 | -3.2 | -1.0 | 1.4 | 3.3 | 79.1*
C/C=C/c1ccc(OCC(=O)OCC(=O)NC2CC2)c(OC)c1 | -15.6 | / | -3.0 | / | / | 11.3
O=C(CN(CC1CCCO1)C(=O)CNS(=O)(=O)c1ccc(Cl)cc1)NCc1ccco1 (stereo unspecified) | / | -2.4 | / | -5.7 | 2.8 | /
COc1ccc(C(=O)NNC2=Nc3cccc4cccc2c34)cc1 | -7.2 | -5.1 | 0.0 | -4.5 | -3.1 | 0.6
O=C(c1ccc2c(c1)OCO2)[C@@H]1[C@@H]2C(=O)N(C3CCCCC3)C(=O)[C@@H]2C2c3ccccc3C=CN21 (stereo partly specified) | -13.3 | / | 0.0 | / | / | -2.7
SMILES | Mcl1-Bid inh | MCL1-BIM inh | Mcl-1 Bim block | Bcl-xL primary | GLD-1 TGE inh | Mcl1-Noxa inh
CC(=O)N1CCc2c(sc(NC(=O)C3CCCCC3)c2C(N)=O)C1 | / | 15.0 | / | 13.4 | 56.7* | /
O=C(CCC(=O)c1ccc(F)cc1)OCc1nnc(-c2ccc([N+](=O)[O-])cc2)o1 | / | -2.7 | / | -5.8 | 1.8 | /
Nc1cccc2c1C(=O)N(C(=O)c1ccc(Cl)c(S(=O)(=O)N3CCCCCC3)c1)C2=O | -11.9 | 33.2 | -1.0 | 37.2* | 26.4 | -16.6
O=C(CN1CCN(c2ccccn2)CC1)N1c2ccccc2CCc2ccccc21 | 55.0* | 8.0 | -3.0 | 2.4 | -2.3 | 22.5
CC(=O)Nc1ccc(NC(=S)NC(=O)/C=C/c2ccc(Cl)cc2)cc1 | 6.6 | 2.9 | -1.0 | 3.8 | 5.3 | -7.8
COc1cc(/C=C(/C#N)c2nc(-c3cc4ccccc4oc3=O)cs2)cc([N+](=O)[O-])c1O | 96.6* | / | / | / | / | 97.8*
O=C(COC(=O)c1ccc(S(=O)(=O)N2CCOCC2)cc1)NC1CCCCCC1 | 2.7 | -0.4 | 0.0 | 2.4 | 3.0 | 5.0
